# Data taken from PubChem BioAssay (NCATS).
# Results filed as inconclusive are left out. Where a call stands in place of a potency, no number is given. Calls of active or inactive are those of the source. Calls follow the shape of the dose curve; as a rule, active = well fitted inhibition curve with a large enough effect; inconclusive = small, poorly fitted or top-dose-only effect; inactive = flat fitted curve, though single readings scatter.
# Experiment: P-glycoprotein substrates identified in KB-8-5-11 adenocarcinoma cell line, qHTS therapeutic library screen (AID 1346987); also: nearly all actives have a fitted effect of over 65% in size
# How it was run: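 KB-8-5-11, a colchicine-selected P-gp-overexpressing KB-3-1 subline, was grown without colchicine for the assay. Cells were seeded at 500 cells/well, dosed in concentration-response and incubated 72 h at 37 degree C, 5% CO2. Viability was read by CellTiter-Glo luminescence.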
# Potency is read from the fitted curve at half-maximal effect.
Structure (SMILES),outcome,Potency
CC1(C)CC[C@]2(C(=O)O[C@@H]3O[C@H](CO)[C@@H](O)[C@H](O)[C@H]3O)CC[C@]3(C)C(=CCC4[C@@]5(C)CC[C@H](O[C@@H]6O[C@H](C(=O)O)[C@@H](O)[C@H](O)[C@H]6O)C(C)(C)C5CC[C@]43C)C2C1 (some centres not stated),inactive [at 9.29 µM],–
COc1ccc(C2=N[C@@H](c3ccc(Cl)cc3)[C@@H](c3ccc(Cl)cc3)N2C(=O)N2CCNC(=O)C2)c(OC(C)C)c1,–,inactive
Cc1nc2ccc(Oc3ccc(F)cc3)cc2c(=O)n1C[C@H]1CCCN(C(C)C)C1,–,inactive
COc1cc(C(=O)NC2CCN(C)CC2)ccc1Nc1ncc2c(n1)N(C1CCCC1)CC(F)(F)C(=O)N2C,–,1.16 µM (active)
C/C=C/c1ccc2oc(-c3ccc(O)c(OC)c3)c(C)c2c1,–,inactive
CCC(C)C(=O)O[C@H]1CCC=C2C=C[C@H](C)[C@H](CC[C@@H](O)C[C@@H](O)CC(=O)O)[C@H]21 (some centres not stated),–,inactive
CC(C)[C@@H]1C(=O)N(S(C)(=O)=O)[C@@H]2CCN(C(=O)/C=C/CN3CCCCC3)[C@H]21,–,inactive
CO/N=C(/C(=O)N[C@@H]1C(=O)N2C(C(=O)O)=C(Cn3ccc(=N)n3CCO)CS[C@H]12)c1csc(N)n1,–,inactive
OCCc1ccc(O[C@@H]2O[C@H](CO)[C@@H](O)[C@H](O)[C@H]2O)cc1,–,inactive
COc1cc2nc(N3CCCC3)nc(NCCCCCN3CCCC3)c2cc1OC,–,inactive
CC1CCC2(CO)C(C(=O)O)=CCCC2C1(C)CCc1ccoc1 (configuration not stated),–,inactive
COc1ccccc1NC(=O)OCC1CCN(C(=O)OC(C)(C)C)CC1,–,inactive
